Experimental data published in PubChem BioAssay (Tox21).
Results filed as inconclusive are left out. Unmarked numbers belong to inactive results. Active and inactive are the calls of the source. Calls come from the whole dose curve; as a rule, active = well fitted cell-killing curve with a large enough effect in the repeat runs; inconclusive = weak or mixed curves, or effect the other way; inactive = flat fitted curve, though single readings scatter.

Assay: cAMP Responsive Elements (CRE) small molecule antagonists, cell-based qHTS assay: qHTS cell viability counter screen (AID 2060913); note: nearly all actives have a fitted effect of over 40% in size
Settings: CRE-bla HEK293T viability, CellTiter-Glo luminescence, 5 h; series mostly up to 92.4 µM; viability change, negative = cytotoxic: at the top concentration
From the text: U.S. Tox21 Program National Center for Advancing Translational Sciences [NCATS] Division of Preclinical Innovation [DPI] U.S. Environmental Protection Agency [EPA] National Institutes of Environmental Health Sciences [NIEHS] National Toxicology Program [NTP] U.S. Food and Drug Administration [FDA] Tox21 Assay Overview: CREB (cyclic-AMP Responsive Element Binding Protein) is a cellular transcription factor. It binds to certain DNA sequences called cAMP Responsive Elements (CRE) and regulates the transcription of the genes. […] This cell line can be used to find agonists/antagonists of the cyclic AMP signaling pathway. The activation of the report gene under culture conditions can be detected by fluorescence intensity. This cell line has been used to screen the Tox21 10K compound library to identify agonists that induce oxidative stress. The cytotoxicity of the Tox21 compound library against the CRE-bla cell line was tested in parallel by measuring the cell viability using CellTiter-Glo assay (Promega, Madison, WI) in the same wells.
Tox21 Assay Protocol Summary: CRE-bla Hek 293T cells were suspended in assay medium (DMEM containing 10% dialyzed FBS, 0.1 mM NEAA, 1 mM sodium pyruvate and 25 mM HEPES) and dispensed at 2,000 cells/4 uL /well into 1536-well black wall/clear bottom plates using a Multidrop Combi (ThermoFisher Scientific, Waltham, MA) dispenser. After the assay plates were incubated at 37 C/5% CO2 for 18 hrs, 23 nL of compounds dissolved in DMSO, positive controls or DMSO only was transferred to the assay plate by a pintool workstation (Kalypsys, San Diego, CA), followed by addition of 1 uL of 1.25uM NKH477 (0.25 uM as final concentration) in assay medium using a Flying Reagent Dispenser (Aurora Discovery, San Diego, CA). The plates were incubated at 37 C and 5% CO2 for 3 hrs. Then 1 uL of LiveBLAzer B/G FRET substrate (Invitrogen, Carlsbad, CA) was added to each well using Bioraptr Flying Reagent Dispenser (FRD, Aurora Discovery, San Diego, CA). The plates were incubated at room temperature for 2 h, then fluorescence intensities were measured using an Envision plate reader (PerkinElmer, Shelton, CT) at Excitation 405nm, Emission 460nm and 530nm. The % activity was determined from the ratio of 460nm/530nm. For cell viability readout that measures cytotoxicity, 4 uL /well of CellTiter-Glo reagent was added into the assay plates using Bioraptr FRD. After 30 min incubation at room temperature, the luminescence intensity in the assay plates was measured using a ViewLux (PerkinElmer, Shelton, CT) plate reader.
% is set by controls: 0 for no effect and ±100 for the full control effect.

Row | SMILES | viability change, negative = cytotoxic | Potency
1 | Cn1cccc1 | 2.2% | –
2 | Cc1ccc(C(=O)O)cc1 | -0.0184% | –
3 | CCOC(=O)C(C)(C)C | 2.92% | –
4 | Cc1c(C(=O)O)c(O)cc2c1C(=O)c1c(O)c([C@@H]3O[C@H](CO)[C@@H](O)[C@H](O)[C@H]3O)c(O)c(O)c1C2=O | – | inactive
5 | Oc1cccc2c(O)cccc12 | 10.6% | –
6 | CC(C)CCO | -8.87% | –
7 | O=c1[nH]nc(-c2ccc([N+](=O)[O-])o2)o1 | -0.124% | –
8 | CC1=C(/C=C/C(C)=C/C=C/C(C)=C\C=O)C(C)(C)CCC1 | 6.65% | –
9 | Nc1ncnc2c1ncn2[C@@H]1O[C@H](CO)[C@@H](O)[C@H]1O | -1.82% [at 42.5 µM] | –
10 | CC12CCCC=C1C(=O)OC2=O (stereo not given) | -0.7% | –
11 | COc1ccccc1N1CCN(CC(O)COc2cccc3ccccc23)CC1 (stereo not given) | -17.1% [at 42.5 µM] | –
12 | C=CC(OCC)OCC | -2.17% | –
13 | CN(C)/N=N/c1nc[nH]c1C(N)=O | – | inactive
14 | Cc1cc(CC(=O)O)n(C)c1C(=O)c1ccc(Cl)cc1 | – | inactive
15 | CCCCCCCCN | -4.61% | –
16 | O=C1CCC(=O)N1 | -4.6% | –
17 | CC1CC(OC(=O)c2ccccc2O)CC(C)(C)C1 (stereo not given) | – | inactive
18 | Oc1ccc(Cc2ccccc2O)cc1 | – | inactive
19 | O=C1CCCCCCCCCCC1 | – | inactive
20 | O=C1CCCCCCCCCCOCCCCO1 | -3.5% | –

Row | SMILES | viability change, negative = cytotoxic | Potency
21 | O=C(O)c1cccc(O)c1 | -3.31% | –
22 | Cc1ccc(Cl)cc1N | 9.76% | –
23 | CCSCC | -1.42% | –
24 | COc1ccc(-n2nc(CCC(=O)N(C)O)cc2-c2ccc(Cl)cc2)cc1 | 6.97% [at 42.5 µM] | –
25 | Cc1cccc2n[nH]nc12 | – | inactive
26 | O=C(CCCCCCCCC#CI)Oc1ccccc1 | 9.18% [at 42.5 µM] | –
27 | COc1cc(Cc2cnc(N)nc2N)cc(OC)c1OC | – | inactive
28 | Brc1c2ccccc2cc2ccccc12 | -27.1% | –
29 | CCCCOC(=O)[C@H](C)O | -6.41% | –
30 | CCCOc1ccccc1-c1nc2n[nH]nc2c(=O)[nH]1 | -0.914% [at 42.5 µM] | –
31 | CC(C)(C)C(=O)c1ccccc1 | 7.56% | –
32 | O=C1c2ccccc2C(=O)C1c1ccc(Br)cc1 | -3.65% [at 42.5 µM] | –
33 | CN1CCN(C2=Nc3ccccc3Sc3ccc(Cl)cc32)CC1 | 0.118% [at 42.5 µM] | –
34 | CCCC[N+](C)(CCCC)CCCC | -0.253% | –
35 | CCc1cccc(C)c1N | – | inactive
36 | O=C1OC2(c3cc(Br)c(O)c(Br)c3Oc3c2cc(Br)c(O)c3Br)c2c(Cl)c(Cl)c(Cl)c(Cl)c21 | – | inactive
37 | CCOC(=O)C(=O)OCC | 1.84% | –
38 | O=C(NC(Cc1cc(=O)[nH]c2ccccc12)C(=O)O)c1ccc(Cl)cc1 (stereo not given) | 0.173% [at 42.5 µM] | –
39 | COC(=O)c1c(Cl)c(Cl)c(C(=O)OC)c(Cl)c1Cl | – | inactive
40 | CC(C)CC(C)CC(O)CC(C)C (stereo not given) | – | inactive
